# Hits are enriched below; roughly 4.7% of the tested compounds scored in any of these assays.
# EBI2 antag – EBI2 receptor antagonists, beta-arrestin recruitment, primary screen, cell-based, luminescence, 7a,25-OHC stimulation, uHTS | 360,000 tested, 0.81% active | inhibition, % at 5 µM | G-protein coupled receptor 183 (Homo sapiens), P32249 | AID 651636, 2012 | 7a,25-OHC stimulated; in the data active means inhibition above about 38%;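 further: enzyme fragment complementation signal reports receptor beta-arrestin coupling in cells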
# Target sequence (P32249 whole entry, looked up, the tested form may be a part): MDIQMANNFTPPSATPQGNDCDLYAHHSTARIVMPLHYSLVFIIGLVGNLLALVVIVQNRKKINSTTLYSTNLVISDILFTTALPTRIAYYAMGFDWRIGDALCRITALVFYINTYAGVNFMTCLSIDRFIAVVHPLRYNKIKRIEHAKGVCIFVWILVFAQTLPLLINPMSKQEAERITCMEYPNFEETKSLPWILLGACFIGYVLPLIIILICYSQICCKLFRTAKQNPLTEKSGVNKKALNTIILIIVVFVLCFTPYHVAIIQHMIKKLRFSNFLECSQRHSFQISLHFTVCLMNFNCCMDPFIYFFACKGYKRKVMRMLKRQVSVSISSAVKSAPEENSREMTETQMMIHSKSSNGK
# TIM10 inh – growth inhibitors of isogenic TIM10 control yeast, primary screen, counter-screen for tim10-1 yeast inhibitor project, luminescence, uHTS; inhibition, % at 10 µM; 330,000 tested, 1.4% active; S. cerevisiae TIM10 strain growth, BacTiter-Glo luminescence, 24 h;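 active means inhibition of 40% or more at the single tested concentration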;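 further: wild-type TIM10 isogenic control strain grown at permissive 25 °C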
# SKKanGAS inh – S. pyogenes SKKanGAS growth inhibitors in kanamycin, primary screen, streptokinase expression inhibitor project, SKKanGAS strain, BacTiter-Glo luminescence | 6 h | 300,000 tested, 1.3% active | inhibition, % at 7.5 µM | AID 1662, 2009;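 active means mean replicate score, as percent of positive control median, at least 50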;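 further: strain carries kanamycin resistance gene driven by streptokinase promoter and grows in 40 µg/ml kanamycin; loss of luminescence reflects streptokinase promoter inhibition or plain growth inhibition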
# PfHsp90 set2 – growth inhibition of PfHsp90-expressing yeast, primary screen, antimalarial PfHsp90 inhibitor project, S. cerevisiae, BacTiter-Glo luminescence, single point, set 2; BacTiter-Glo ATP, 48 h; yeast lacking PDR1 and PDR3 efflux regulators; inhibition, % at 9.4 µM; 310,000 tested, 0.32% active; AID 504621, 2011;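 active means every replicate shows inhibition above about 80%, whatever the replicate mean, limit read from the data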
# tim10-1 inh – growth inhibitors of tim10-1 mutant yeast, primary screen, luminescence, uHTS; 330,000 tested, 2.2% active; S. cerevisiae tim10-1 ts strain growth, BacTiter-Glo, 24 h; AID 463190, 2010; inhibition, % at 20 µM;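 active means inhibition of at least 40%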;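 further: mutant grown at 25 °C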
# tim23-1 inh – growth inhibitors of tim23-1 mutant yeast, primary screen, luminescence, uHTS. 330,000 tested, 1.3% active. inhibition, % at 20 µM. S. cerevisiae tim23-1 growth, BacTiter-Glo luminescence, 24 h. AID 463212, 2010;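 active means growth inhibition of the mutant yeast at or above 50%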;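 further: temperature-sensitive mutant grown at 25 °C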
# tim10-1 confirm – growth inhibitors of tim10-1 mutant yeast, confirmation, single concentration, luminescence, S. cerevisiae. shares compounds with tim10-1 inh. AID 463213, 2010. S. cerevisiae tim10-1 ts strain growth, BacTiter-Glo, 24 h. inhibition, % at 20 µM. 7,400 tested, 56% active;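 active means inhibition of yeast growth at or above a set limit in either of two repeat tests at 20 µM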;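 further: tim10-1 mutant grown at permissive 25 °C to find synthetic lethal compounds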
# tim10 confirm – growth inhibitors of wild-type TIM10 yeast, confirmation, counter-screen for tim10-1 synthetic lethality project, single concentration, luminescence, S. cerevisiae. inhibition, % at 10 µM. S. cerevisiae tim10 strain growth, BacTiter-Glo luminescence, 24 h. 4,600 tested, 63% active. AID 463215, 2010. shares compounds with TIM10 inh;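 active means inhibition of yeast growth at or above a set limit in either of two replicates at 10 µM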; further: this counterscreen used the strain with wild-type TIM10
# tim23-1 confirm – tim23-1 mutant yeast growth inhibitors, confirmation, luminescence, single concentration. shares compounds with tim23-1 inh. S. cerevisiae tim23-1 growth, BacTiter-Glo luminescence, 24 h. inhibition, % at 20 µM. 4,400 tested, 83% active. AID 463218, 2010;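 active means inhibition above about 39% in either of two replicate wells at 20 µM, limit read from the data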;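 further: temperature-sensitive tim23-1 mutant grown at 25 °C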
# A number is an active result; n = inactive; u = inconclusive; x = no result shown.
SMILES,EBI2 antag,TIM10 inh,SKKanGAS inh,PfHsp90 set2,tim10-1 inh,tim23-1 inh,tim10-1 confirm,tim10 confirm,tim23-1 confirm
CCC1CCCCN1S(=O)(=O)c1ccc(NC(=O)c2cccs2)cc1 (configuration not stated),n,64,n,n,72,72,65,68,78
O=C(Nc1cccc(Cl)c1)c1cc(N=Nc2ccc([N+](=O)[O-])cc2Cl)ccc1O,n,n,n,n,70,71,60,x,78
CCc1ccccc1NC(=O)CNC(=O)CNC(=O)Cc1ccccc1,n,n,x,n,n,n,x,x,x
CCN(CC)c1ccc(/C=N/NC(=S)NCc2ccco2)cc1,n,46,n,n,42,51,34,n,40
CC(OC(=O)C1CCCCC1)C(=O)Nc1ccc(S(N)(=O)=O)cc1 (configuration not stated),n,n,x,n,n,n,x,x,x
N#C/C(=C\c1cc(Cl)cc(Cl)c1O)C(=O)NC1CCCCC1,n,n,n,n,49,54,n,x,58
NNc1nc(-c2ccccc2Cl)nc2sc3c(c12)CCCC3,n,n,n,n,57.7,63.4,n,x,54.5
O=C(Nc1nc2nc(-c3ccccc3)cc(-c3ccccc3)n2n1)c1ccco1,n,60,n,n,43,n,n,n,x
S=C(NCCc1ccccn1)Nc1cccc(Cl)c1,n,n,n,n,n,n,x,x,x
CCOc1ncccc1C(=O)OCC(=O)Nc1ccc2c(c1)OCO2,n,n,n,n,n,n,x,x,x
O=C(Nc1cccc2ccccc12)c1ccc([N+](=O)[O-])o1,n,68.3,52.5,n,79.6,78.1,75.4,73.7,75.1
Cc1nc(-c2ccc(NC(=O)c3ccco3)cc2)cs1,n,43,n,n,51,68,n,50,67
COc1ccc2c(c1)c1ccc3c(c1n2C)C(=O)C=CC3=O,n,55,x,n,47,68,60,93,n
Cc1ccc(CNS(=O)(=O)c2ccc(-c3cnc(C4CC4)o3)cc2)cc1,n,n,n,n,n,n,x,x,x
CCn1ncc([N+](=O)[O-])c1C(=O)NC1CCCCC1,n,n,n,n,n,n,x,x,x
CCOC(=O)n1c(=O)n(Cc2cccc(C)c2)c2ccccc21,n,n,n,n,51,59,41,x,53
O=C(Nc1nc2cc3c(cc2s1)OCCO3)c1ccco1,n,43,62,n,49,75,41,41,60
CCC(C)N(C(=O)COC(=O)c1ccc(N)c([N+](=O)[O-])c1)C1CCS(=O)(=O)C1 (configuration not stated),n,x,x,x,x,x,x,x,x
CC(=O)Nc1ccc(S(=O)(=O)N2CCN(c3cc(C)ccc3C)CC2)cc1,n,n,n,n,60,54,49,x,47
C[C@H](CO)N1C[C@H](C)[C@@H](CN(C)C(=O)Nc2ccc3c(c2)OCO3)Oc2ccc(NC(=O)Nc3ccc4c(c3)OCO4)cc2C1=O,n,n,x,n,n,n,x,x,x
CCCn1c(NC(=O)c2ccc([N+](=O)[O-])o2)nc2ccccc21,n,41.4,n,n,54.8,50.5,48.8,60.9,58.1
N/C(=N\OC(=O)c1ccccc1Cl)c1ccc(Cl)cc1,n,79.4,n,x,53.1,80.6,37.2,82.5,71.5
Cc1cc(-c2n[nH]c(=S)n2/N=C/C(Cl)=C/c2ccccc2)n[nH]1,n,54,n,n,51,54,47,n,48
Cc1ccc(-c2nc(SC(C)C(=O)N3CCOCC3)n[nH]2)cc1 (configuration not stated),n,n,n,n,n,n,x,x,x
N#C/C(=C\c1ccc(F)c(F)c1)C(=O)NC1CCCCC1,n,65,n,n,52,68,65,78,59
SMILES,EBI2 antag,TIM10 inh,SKKanGAS inh,PfHsp90 set2,tim10-1 inh,tim23-1 inh,tim10-1 confirm,tim10 confirm,tim23-1 confirm
CCN(CC)CCN(C(=O)CCS(=O)(=O)c1ccccc1)c1nc2cc(C)cc(C)c2s1,n,44.1,u,n,50.9,54.8,n,29.6,39.0
COc1ccc(-c2cc3nc4n(c(=O)c3s2)CCC4)cc1,n,70,99,n,58,58,54,76,55
O=C(Nc1ccccc1SC(=O)c1ccccc1)c1ccccc1,n,x,x,x,x,x,x,x,x
CCn1c(O)c(C2=c3ccccc3=NC2=O)c2cc(Br)ccc21,x,60,n,x,61,75,51,68,69
CCCOc1ccc(OCCn2nc(C(=O)O)c3ccccc3c2=O)cc1,n,n,n,n,n,n,x,x,x
CC(=O)c1ccc(OCCCN2CCCCC2)cc1,n,n,n,n,n,n,x,x,x
CC(C)NC(=O)CN1CCN(C(c2cc3ccccc3o2)c2nnnn2C(C)(C)C)CC1 (configuration not stated),n,x,x,x,x,x,x,x,x
N#C/C(=C\c1ccc(O)c(Br)c1)C(=O)N1CCCCC1,n,n,n,n,n,n,x,x,x
N/C(=N\OC(=O)c1ccccc1Cl)c1ccccc1,n,46.6,n,n,51.7,57.1,54.9,42.6,51.5
COc1ccc(-c2cc3nc(C)n(N)c(=O)c3s2)cc1,n,58,88,u,65,69,66,48,68
CCN(CC)C(=O)C1=C(C)N(Cc2ccc(F)cc2)C(=O)C(CC(=O)NCC2CCCCC2)C1 (configuration not stated),n,x,x,x,x,x,x,x,x
Cc1ccc(/C=C2/C(=O)ON=C2c2ccccc2)o1,n,n,n,n,52,74,40,x,76
CCCCCC(=O)Nc1ccc(C2C(=O)c3ccccc3C2=O)cc1,n,n,n,n,n,n,x,x,x
O=S(=O)(c1ccc(SCCOc2ccc(Cl)cc2)nc1)N1CCCC1,n,n,x,n,n,n,x,x,x
CN(Cc1ccncc1)C(=O)[C@@H]1CCCN1C(=O)[C@@H]1CCCN1,n,x,x,x,x,x,x,x,x
Cc1ccc([N+](=O)[O-])cc1N(CC(=O)NC1CCCC1)S(C)(=O)=O,n,n,x,n,n,n,x,x,x
CC1=NN(c2ccccc2)C(=O)/C1=C/c1ccc(-c2ccc(C)c(C(=O)O)c2)o1,x,n,n,n,48,66,35,x,59
COc1ccccc1C(=O)O/N=C(\N)c1ccccc1Cl,n,n,n,n,40.8,51.6,39.5,x,n
O=C(COc1ccc(Br)cc1CO)Nc1ccc(S(=O)(=O)N2CCCCC2)cc1,n,n,x,n,40,53,50,x,61

# Compound activity (PubChem)
